# Measurements: ChEMBL document CHEMBL3988442, “University of Dundee, Small-Polar-MMV Screening Library” (2021)
# Biological target: AMP-activated protein kinase, AMPK (Homo sapiens) (UniProt P54646+O43741+P54619+Q9UGJ0+Q9Y478+Q13131+Q9UGI9)
# Test: AMP-dependent Kinase enzyme assay. An in vitro enzyme assay that detects ADP turnover that is directly proportional to AMPK activity. This uses naive AMPK that is activated during the assay with MK-8722
# Assay type: functional
# Design: scale not given: direction of the effect not stated beside the values
# Details: 30 µM
row,Structure (SMILES),Percent Effect [%]
1,COc1cc2ncn(Cc3ncc[nH]3)c(=O)c2cc1OC,-1.8
2,Cc1cc(C(=O)NC(C)Cc2ccc(N(C)C)cc2)n(C)n1 (centres undefined),11.6
3,Cc1nc2n(n1)CC(Nc1nc(C(F)(F)F)nc3ccccc13)CC2 (centres undefined),1.51
4,c1ccc2oc(C3CCN(Cc4ncon4)CC3)nc2c1,-10.5
5,CCC[C@@H]1CN(Cc2cnc(-c3cccs3)nc2)C[C@H]1C(=O)O,-8.24
6,O=C(CCn1cc(Cl)cn1)N1CCCC(O)(CO)CC1 (centres undefined),-3.36
7,COc1cccc(CC2CCCN2Cc2nccn2C)c1 (centres undefined),-2.19
8,CS(=O)(=O)NC1CCN(Cc2coc(-c3ccccc3)n2)CC1,0.161
9,Cc1cc(F)ccc1N1CCCC(NC(=O)CCCn2ccnc2)C1 (centres undefined),8.09
10,CCC(CNC(=O)c1cccc(S(=O)(=O)NC)c1)N1CCCC1 (centres undefined),0.599
11,CCCc1n[nH]c(=O)n1Cc1ccc(OC)cc1,3.68
12,CSc1nccc(N2CCC(NCc3ccc4nsnc4c3)CC2)n1,2.27
13,CCc1nnc2n1CCN(C(=O)C(C)Oc1cccc(C#N)c1)C2 (centres undefined),5.56
14,CCSc1cc(C(=O)N(C(C)C)C2CC2)ccn1,0.102
15,CC(C)N(C)S(=O)(=O)c1ccc2c(c1)CCN(C(=O)c1cccnn1)C2,-25.3
16,O=C(NCc1nnc2n1CCC2)c1cccc(Br)c1,3.99
17,CC(C)c1noc(C(C)N2CCC(c3nc4ccccc4[nH]3)CC2)n1 (centres undefined),0.872
18,CNC(=O)NC(=O)CN(Cc1ccc(C#N)cc1)Cc1cccc(F)c1,-4.48
19,CCNc1ncc(CN2CCOC(Cc3cccc(OC)c3)C2)cn1 (centres undefined),0.956
20,COCc1c(Br)cccc1NC(=O)CC(F)(F)F,-6.57

row,Structure (SMILES),Percent Effect [%]
1,Cc1cncnc1C1CCN(C(=O)C2(C)CCCCN2C)CC1 (centres undefined),17
2,CCCNC(=O)CNC(=O)CC1CCCc2cc(OC)ccc21 (centres undefined),-4.21
3,O=C(CCN1CCOCC1)Nc1cccc(CNCc2cccs2)c1,-8.77
4,Cc1cc(N(C)C)nc(N2CCn3c(C)nnc3C2)n1,-2.14
5,O=C(O)CCc1cc2n(n1)CCCN(C(=O)c1ccc(Cl)s1)C2,2.58
6,CCOc1ccc(CN2CCOCC2c2[nH]ncc2C)cc1CO (centres undefined),22.7
7,CCN1CC(CN(C)c2cc(C)nc(N)n2)Oc2ccccc21 (centres undefined),3.94
8,Cc1cc(C)n(CCCN(C)c2cc(C3CC3)ncn2)n1,6.65
9,CCN(C(=O)Cn1cc(Cl)cn1)c1ccccc1,-10.4
10,O=C1[C@@H]2C[C@H](O)CCN2C(=O)CN1CCSc1ccccn1,-5.57
11,CC(C)N(CC(=O)Nc1cccc(C(=O)N(C)C)c1)C1CC1,1.38
12,O=C(C1CC1)N1CCCCCC1C1CCN(c2ncccn2)CC1 (centres undefined),-6.9
13,Cc1nsc(N2CCN(CC(=O)N(C3CC3)C(C)C3CC3)CC2)n1 (centres undefined),7.84
14,Cc1ccc(S(=O)(=O)Cc2nnc(C)n2C)cc1,6.55
15,O=C(NCCN1CCOC1=O)c1cnc(-c2cccnc2)nc1,-1.72
16,CN1CCN(CCOc2ccc(NC(=O)c3ccc[nH]3)cc2)CC1,6.53
17,O=C(c1ccncc1)N1CCC(Oc2cccc(C(F)(F)F)c2)CC1,-1.49
18,CCOC(=O)c1n[nH]cc1CN1CCOC(Cc2ccc(OC)cc2)C1 (centres undefined),2.27
19,COC[C@@H]1CCCN1C(=O)CCc1c(C)nn(C)c1C,-3.67
